Experimental data: PubChem BioAssay (NCATS)
Inconclusive results are not listed. Entries that show only a call come without a potency. The source made the active and inactive calls. Unless noted, calls come from the whole dose curve; as a rule, active = well fitted curve in either direction with a large enough effect (not every such curve was filed as active); inconclusive = small, poorly fitted or top-dose-only effect, or another doubt; inactive = flat fitted curve, though single readings scatter.

Key:
[1] = AP1 Signaling Pathway (AID 357);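 note: ME-180 reporter cells stimulated with EGF at its EC50 level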
Method in brief: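 First, ME-180 AP-1-bla cells were cultured overnight at 37 °C in low-serum Opti-MEM. Next, titrated compounds with EC50 EGF were incubated 5 hours. Finally, CCF4 was added for 2.5 hours and the 460/530 nm ratio recorded.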

[2] = target: Cytochrome P450 1A2 (Homo sapiens) (UniProt P05177); assay: p450-cyp1a2 (AID 410; calls by dose curve)
Sequence of Cytochrome P450 1A2 (Homo sapiens) (P05177 whole entry, looked up): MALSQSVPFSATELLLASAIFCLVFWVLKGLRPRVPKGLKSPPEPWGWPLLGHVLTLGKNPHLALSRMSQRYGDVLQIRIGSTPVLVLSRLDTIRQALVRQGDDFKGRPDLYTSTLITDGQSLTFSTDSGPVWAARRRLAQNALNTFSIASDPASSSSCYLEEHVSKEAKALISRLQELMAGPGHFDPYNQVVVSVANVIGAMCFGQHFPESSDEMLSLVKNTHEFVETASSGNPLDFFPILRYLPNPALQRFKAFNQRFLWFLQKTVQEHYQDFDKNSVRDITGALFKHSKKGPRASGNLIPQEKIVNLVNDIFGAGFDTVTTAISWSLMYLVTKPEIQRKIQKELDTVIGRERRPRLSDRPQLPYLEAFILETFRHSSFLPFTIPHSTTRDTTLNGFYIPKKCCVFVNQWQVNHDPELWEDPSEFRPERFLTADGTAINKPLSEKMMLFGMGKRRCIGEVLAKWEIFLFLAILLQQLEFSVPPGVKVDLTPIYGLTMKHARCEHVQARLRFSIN
Method in brief: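 Read-out is luminescence from luciferin produced by CYP1A2 demethylation of Luciferin-ME (100uM, at Km). Detection reagent stopped the 60 min NADPH-dependent reaction; signals were normalized to 57 uM furafylline.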

[3] = NFAT Signaling Pathway (AID 444); details: Jurkat NFAT-bla M1, carbachol, beta-lactamase ratio, 5 h; at 17.2 µM (top of the series);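 note: carbachol stimulus at about its EC50 of 1 µM final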
Method in brief: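 Read-out: CCF4 FRET ratio (460 nm/530 nm) after 1 h RT dye loading, used for %activity and AC50 from titration series. Cells: Jurkat NFAT-β-lactamase/M1 line, treated with compound plus 1 uM carbachol for 5 h, 37 °C.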

[4] = Stat Signaling Pathway (AID 446);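 note: ME-180 cervical cancer cells given 40 pM IL-6 alongside compound; SIE-controlled beta-lactamase reporter measured as 460/530 nm FRET emission ratio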
Method in brief: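 Normalization used AC90 stimulation (300 pM IL-6) and AC90 inhibition (125 nM pan-JAK inhibitor at 40 pM IL-6). The underlying signal is SIE-driven beta-lactamase in ME-180 cells after 5 h IL-6 exposure with compound.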

[5] = target: Glucocorticoid receptor (Homo sapiens) (UniProt P04150); assay: GR-GFP Redistribution (AID 450;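 active = compounds whose dose series gives a full or clear partial fitted curve of increased nuclear translocation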; note: potency is the fitted concentration of half-maximal effect); details: U2OS GR-GFP nuclear translocation, laser cytometry, 2 h
Sequence of Glucocorticoid receptor (Homo sapiens) (P04150 whole entry, looked up, the tested form may be a part): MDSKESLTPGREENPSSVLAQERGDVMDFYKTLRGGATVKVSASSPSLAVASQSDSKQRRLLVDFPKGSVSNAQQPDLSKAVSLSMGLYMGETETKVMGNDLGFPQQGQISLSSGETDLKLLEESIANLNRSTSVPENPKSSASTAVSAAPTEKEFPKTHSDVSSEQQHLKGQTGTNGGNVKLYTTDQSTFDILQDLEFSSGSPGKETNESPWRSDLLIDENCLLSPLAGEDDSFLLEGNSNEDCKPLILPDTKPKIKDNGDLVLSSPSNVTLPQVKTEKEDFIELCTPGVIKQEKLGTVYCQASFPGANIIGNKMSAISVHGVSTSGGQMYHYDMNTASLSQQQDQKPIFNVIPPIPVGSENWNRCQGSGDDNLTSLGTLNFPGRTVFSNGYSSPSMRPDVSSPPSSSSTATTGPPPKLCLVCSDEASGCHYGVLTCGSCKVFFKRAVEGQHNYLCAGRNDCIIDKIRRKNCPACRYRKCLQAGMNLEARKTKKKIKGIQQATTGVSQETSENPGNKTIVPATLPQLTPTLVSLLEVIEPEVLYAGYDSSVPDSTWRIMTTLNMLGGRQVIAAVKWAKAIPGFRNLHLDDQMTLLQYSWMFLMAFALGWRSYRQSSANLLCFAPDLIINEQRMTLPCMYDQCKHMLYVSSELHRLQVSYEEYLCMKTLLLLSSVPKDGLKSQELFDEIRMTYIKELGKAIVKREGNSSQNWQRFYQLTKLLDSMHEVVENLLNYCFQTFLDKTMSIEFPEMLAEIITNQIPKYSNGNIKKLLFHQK

[6] = target: Glucocorticoid receptor (Homo sapiens) (UniProt P04150); assay: GR-EFC Redistribution (AID 451; calls by dose curve; note: potency is the fitted concentration of half-maximal effect); details: CHO-K1 GR-EFC translocation, beta-gal luminescence, 2 h
Method in brief: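 Translocation of GR-ED fusion to nuclear EA restores b-gal, read by luminescence after 1 h room-temperature detection. Engineered CHO-K1 biosensor cells, 1,000/well, exposed 2 h at 37 C to titrations up to 46 uM final.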

[7] = target: Mitogen-activated protein kinase 10 (Mus musculus) (UniProt Q61831); assay: JNK3 AlphaScreen Assay (AID 530);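 note: kinase came from lysate of stimulated human HepG2 cells; signal reports phosphorylation of biotinylated GST-cJun 1-79 at Ser73 with 10 µM ATP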
Method in brief: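 Kinase buffer: 20 mM Tris-HCl pH 7.6, 10 mM MgCl2, 1 mM DTT, 0.1 mM Na3VO4, 0.01% Tween-20; ATP 10 uM. Substrate biotin-GST-cJun(1-79), enzyme from activated HepG2 lysates. Detection by Ser73 phospho-antibody AlphaScreen.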

[8] = target: 3',5'-cyclic-AMP phosphodiesterase 4B (Homo sapiens) (UniProt Q07343); assay: qHTS Assay for Inhibitors of PDE-IV (AID 607; active = well fitted activation curve with a large enough effect in the main read-out, with a control signal flat, not every such curve was filed as active)
Sequence of 3',5'-cyclic-AMP phosphodiesterase 4B (Homo sapiens) (Q07343 whole entry, looked up): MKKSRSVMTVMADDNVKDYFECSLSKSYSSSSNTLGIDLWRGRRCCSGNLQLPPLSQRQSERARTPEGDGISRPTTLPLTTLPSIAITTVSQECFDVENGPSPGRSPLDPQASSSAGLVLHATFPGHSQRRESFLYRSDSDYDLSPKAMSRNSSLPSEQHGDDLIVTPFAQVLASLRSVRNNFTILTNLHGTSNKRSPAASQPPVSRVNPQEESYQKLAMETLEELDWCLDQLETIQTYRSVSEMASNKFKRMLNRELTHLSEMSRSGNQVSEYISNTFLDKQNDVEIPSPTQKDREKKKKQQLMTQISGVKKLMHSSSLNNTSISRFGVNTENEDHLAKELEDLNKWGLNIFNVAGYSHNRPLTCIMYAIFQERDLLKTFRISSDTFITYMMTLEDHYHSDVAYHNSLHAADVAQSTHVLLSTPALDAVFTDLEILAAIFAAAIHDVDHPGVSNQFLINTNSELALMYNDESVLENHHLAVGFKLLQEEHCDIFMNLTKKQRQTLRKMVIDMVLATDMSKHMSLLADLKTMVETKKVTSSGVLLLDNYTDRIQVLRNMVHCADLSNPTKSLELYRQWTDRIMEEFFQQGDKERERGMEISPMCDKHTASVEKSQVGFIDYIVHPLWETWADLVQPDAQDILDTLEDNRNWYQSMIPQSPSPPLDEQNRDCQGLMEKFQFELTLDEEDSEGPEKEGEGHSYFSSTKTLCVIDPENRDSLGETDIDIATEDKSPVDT
Method in brief: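 HEK293 ACTOne cells with CNG channel (1000/well), endogenous PDE4; membrane potential dye, compounds up to 22.9 uM final. Fluorescence Ex 535/Em 590; RO 20-1724 (100 uM final) as reference.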

[9] = target: Cytochrome P450 3A4 (Homo sapiens) (UniProt P08684); assay: qHTS Assay for Activators of Cytochrome P450 3A4 (AID 885; active = well fitted curve in the direction sought with a large enough effect; an effect the other way counts as inactive or inconclusive; note: nearly all actives have a fitted effect of over 65% in size)
Sequence of Cytochrome P450 3A4 (Homo sapiens) (P08684 whole entry, looked up): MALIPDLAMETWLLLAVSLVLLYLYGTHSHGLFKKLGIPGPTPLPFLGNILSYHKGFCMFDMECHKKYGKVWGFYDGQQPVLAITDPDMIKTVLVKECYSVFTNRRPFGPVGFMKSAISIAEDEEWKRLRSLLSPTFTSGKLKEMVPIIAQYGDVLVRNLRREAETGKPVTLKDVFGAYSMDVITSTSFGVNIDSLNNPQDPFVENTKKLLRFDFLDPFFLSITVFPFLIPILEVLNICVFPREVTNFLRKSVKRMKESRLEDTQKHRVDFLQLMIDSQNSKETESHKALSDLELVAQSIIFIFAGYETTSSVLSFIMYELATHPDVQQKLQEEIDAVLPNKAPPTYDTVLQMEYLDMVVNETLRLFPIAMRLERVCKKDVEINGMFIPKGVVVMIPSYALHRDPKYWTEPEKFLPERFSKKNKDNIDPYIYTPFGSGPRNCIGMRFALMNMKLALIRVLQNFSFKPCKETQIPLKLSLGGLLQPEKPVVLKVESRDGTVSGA
Method in brief: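 Human CYP3A4 dealkylates Luciferin-PPXE to luciferin, which luciferase detection converts to light. Substrate was at its KM (25uM), buffer 200mM KPO4, reaction 60 min at RT.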

[10] = qHTS Assay for Lipid Storage Modulators (AID 1519; calls by dose curve); details: Drosophila S3 cells, BODIPY lipid droplet/cell ratio, laser cytometry, cells loaded with oleic acid; for activity change, negative = inhibition: at 25.7 µM (top of the series)
Method in brief: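 Cells seeded at 5,000 per well were treated with compounds over a concentration series and loaded with oleic acid (400 uM, as added). Lipid droplet fluorescence (488 nm excitation, 500-530 nm channel) was read by laser-scanning cytometry and normalized to 20 uM Triacsin C.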

[11] = target: Ubiquitin carboxyl-terminal hydrolase 1 (Homo sapiens) (UniProt O94782); assay: Inhibitors of USP1/UAF1: Pilot qHTS (AID 504865; active = well fitted curve in the direction sought with a large enough effect; an effect the other way counts as inactive or inconclusive;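 note: rhodamine fluorescence freed from ubiquitin-rhodamine substrate followed over time; top concentration of the series differs between compounds; nearly all actives have a fitted effect of over 35% in size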)
Sequence of Ubiquitin carboxyl-terminal hydrolase 1 (Homo sapiens) (O94782 whole entry, looked up): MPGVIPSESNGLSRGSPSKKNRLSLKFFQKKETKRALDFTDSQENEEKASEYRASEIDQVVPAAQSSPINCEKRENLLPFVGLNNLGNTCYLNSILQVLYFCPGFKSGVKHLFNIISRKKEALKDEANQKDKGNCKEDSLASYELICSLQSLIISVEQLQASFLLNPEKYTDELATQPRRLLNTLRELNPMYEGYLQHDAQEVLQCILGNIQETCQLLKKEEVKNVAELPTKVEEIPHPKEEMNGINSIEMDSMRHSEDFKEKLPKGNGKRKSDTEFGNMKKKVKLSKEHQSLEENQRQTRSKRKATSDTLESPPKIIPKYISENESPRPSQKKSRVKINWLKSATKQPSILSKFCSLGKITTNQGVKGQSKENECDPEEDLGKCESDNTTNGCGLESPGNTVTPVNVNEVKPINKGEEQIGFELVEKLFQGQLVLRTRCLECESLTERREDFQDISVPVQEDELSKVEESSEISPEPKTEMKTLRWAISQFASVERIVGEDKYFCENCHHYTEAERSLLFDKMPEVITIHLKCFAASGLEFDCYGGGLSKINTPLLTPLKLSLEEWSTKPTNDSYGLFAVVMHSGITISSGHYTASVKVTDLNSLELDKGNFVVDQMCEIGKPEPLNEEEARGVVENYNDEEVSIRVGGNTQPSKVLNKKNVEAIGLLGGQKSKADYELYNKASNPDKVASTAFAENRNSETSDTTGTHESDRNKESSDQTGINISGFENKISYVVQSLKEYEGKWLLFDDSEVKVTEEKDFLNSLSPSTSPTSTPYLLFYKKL
Method in brief: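 Deubiquitinase activity followed as kinetic rhodamine fluorescence release from 150 nM Ub-Rho. 1 nM USP1/UAF1 with compound, after 15 min room-temperature preincubation, in HEPES pH 7.8 buffer containing TCEP, EDTA, BSA and Tween-20.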

[12] = measured here: cell count channel max response
[13] = measured here: lipid channel max response

Structure (SMILES)	outcome [1]	Potency [2]	activity change, negative = inhibition [3]	outcome [4]	Potency [5]	Potency [6]	outcome [7]	Potency [8]	Potency [9]	activity change, negative = inhibition [10]	max response [10, 12]	max response [10, 13]	Potency [11]
CCN1C[C@]2(C)CC[C@H](OC)[C@@]34[C@@H]2[C@H](OC(C)=O)[C@]2(OCO[C@@]25C[C@@H](OC)[C@@H]2C[C@@]3(O)[C@H]5[C@@H]2OC)[C@H]14	inactive	inactive	-4.41% (inactive)	inactive	> 20.6 µM (inactive)	> 20.6 µM (inactive)	inactive	inactive	inactive	-1.59% (inactive)	-0.005%	0.99%	inactive
CCN1C[C@@]2(COC)CC[C@H](OC)[C@]34[C@@H]1[C@]1(OCO[C@@]15C[C@@H](OC)C1C[C@H]3[C@H]5[C@@H]1OC)[C@H](O)[C@@H]24	inactive	inactive	-1.05% (inactive)	inactive	> 20.6 µM (inactive)	> 20.6 µM (inactive)	inactive	inactive		-0.879% (inactive)	-14.7%	-15%	inactive
COc1cc2c(c(OC)c1OC)-c1ccc(O)c(=O)cc1[C@H](N)CC2	inactive	inactive	14.9% (inactive)	inactive	> 20.6 µM (inactive)	> 20.6 µM (inactive)	inactive	inactive	inactive	1.48% (inactive)	-6.02%	-4.27%	inactive
